Bioassay records as filed in PubChem.
This excerpt belongs to a sample that is enriched for hits.
Cycloheximide cs: affects cycloheximide protein synthesis inhibition readout, counter-screen; cell reporter, cycloheximide protein synthesis inhibition counterscreen; actives 12% (n = 300,000); max response, %; AID 2314; in the data active means max response mostly above about 13%, no sharp cut-off; inactive means mostly below about 14%; further: read at 38.3 µM for the half of the compounds with a filed dose
AmpC inh detg: AmpC beta-lactamase inhibition with detergent present; P00811; AmpC hydrolysis of nitrocefin, absorbance 480 nm, 0.01% Triton; Potency, µM (titrated, usually from 114 µM), actives largely listed as inhibitors; actives 0.041% (n = 370,000); further: nearly all actives have a fitted effect of over 25% in size
Target sequence (P00811 whole entry, looked up): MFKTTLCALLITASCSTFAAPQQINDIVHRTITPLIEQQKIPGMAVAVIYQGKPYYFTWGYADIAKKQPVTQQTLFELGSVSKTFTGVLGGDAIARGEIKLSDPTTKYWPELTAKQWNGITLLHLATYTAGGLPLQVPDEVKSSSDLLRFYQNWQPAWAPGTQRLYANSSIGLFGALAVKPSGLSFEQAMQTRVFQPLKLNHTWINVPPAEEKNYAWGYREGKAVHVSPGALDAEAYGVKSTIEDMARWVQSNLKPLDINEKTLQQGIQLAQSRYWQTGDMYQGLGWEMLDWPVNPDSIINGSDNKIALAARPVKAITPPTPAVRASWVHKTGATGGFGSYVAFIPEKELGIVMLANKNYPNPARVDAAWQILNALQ
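AmpC (5.3 nM in the dispensed reagent) in 20 mM phosphate pH 7.0 with 0.01% (detergent screen) or 0.0001% Triton X-100 was preincubated with compounds for 15 min at room temperature. Nitrocefin was then added from an 800 uM solution, and hydrolysis was followed at 480 nm.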
NS1 function inh: blocks influenza NS1 protein function. actives 0.4% (n = 270,000). Potency, µM (doses to about 46.1 µM); calls by dose curve; further: actives are rising curves; nearly all actives have a fitted effect of over 50% in size
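Compounds were scored for reversing the slow growth caused by influenza A NS1 in S. cerevisiae, measured by optical density at 600 nm. Assay medium contained 2% galactose at pH 6.0; NS1-free yeast of the same strain were the positive control.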
AmpC inh no detg: AmpC beta-lactamase inhibition without detergent; AmpC nitrocefin hydrolysis, absorbance 480 nm, 0.0001% Triton; actives 0.52% (n = 330,000); AID 485341; Potency, µM (titrated, usually from 57.1 µM), most hits filed as inhibitors; P00811; further: nearly all actives have a fitted effect of over 20% in size
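20 mM phosphate pH 7.0 + 0.01% (detergent screen) or 0.0001% Triton X-100; 5.3 nM AmpC reagent; cpd preinc 15 min RT; nitrocefin (800 uM stock) to start; A480 q20 s × 4 min; Activity was normalised to no-enzyme and no-compound control wells.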
Shiga toxin inh: blocks Shiga toxin action in Vero cells. Vero cells, Shiga toxin protein synthesis inhibition reporter. inhibition, % at 38.7 µM. actives 9.2% (n = 290,000). AID 2315; in the data active means inhibition mostly above about 28%, no sharp cut-off; inactive means mostly below about 43%
Each line names hits and unclear results; the compound was inactive in the other large screens. Unless noted, the call rests on the fitted dose curve; in most records, active means well fitted curve in the direction sought with a large enough effect; inconclusive means small, poorly fitted or top-dose-only effect, or another doubt; inactive means no such curve, though single readings can be large; an effect the other way counts as inactive or inconclusive.

Cc1cc(C(=O)N/N=C/c2cn[nH]c2-c2ccccc2)cs1	none
O=c1c2ccccc2nnn1CSc1nc2ccccc2c(=O)n1Cc1ccco1	none
FC(F)(F)c1ccc(-c2noc(-c3ccccc3Br)n2)cc1	none (no result: Cycloheximide cs, NS1 function inh, AmpC inh no detg, Shiga toxin inh)
CC(=O)N1CCc2cc(N=NC3=C(O)CCCC3=O)ccc21	Cycloheximide cs 31, Shiga toxin inh 92 (no result: NS1 function inh)
COc1ccc2sc(NC(C)=O)nc2c1	Cycloheximide cs 33.6, AmpC inh detg inconclusive, Shiga toxin inh 64.1
O=S(=O)(C/C(=C/CO)S(=O)(=O)c1ccccc1)c1ccccc1	Cycloheximide cs 26
COc1ccc(-c2cc(C(F)(F)F)nc(NCc3ccccc3)n2)cc1OC	none (no result: Cycloheximide cs, NS1 function inh, AmpC inh no detg, Shiga toxin inh)
Cc1cccc(C(=O)N=c2sccn2C)c1[N+](=O)[O-]	Cycloheximide cs 50, Shiga toxin inh 74
CC(/C=C/c1ccco1)=N\NC(=O)c1cc(Cl)ccc1O	Cycloheximide cs 27, Shiga toxin inh 91
CCCNC(=O)c1ccccc1NC(=O)Cc1ccc(OC)c(S(=O)(=O)N2CCOCC2)c1	none (no result: Cycloheximide cs, NS1 function inh, Shiga toxin inh)
Cc1cccc(C(=O)Nc2cccc(C(=O)N/N=C/c3ccccn3)c2)c1	Cycloheximide cs 13
Cc1ccc(S(=O)(=O)N2CCCCC2)cc1C(=O)Nc1ccc(S(=O)(=O)Nc2ncccn2)cc1	none
Cn1cccc1C(=O)OCc1cc(-c2ccco2)on1	none (no result: Cycloheximide cs, NS1 function inh, Shiga toxin inh)
CN(C)P(=O)(Nc1cccc2ccccc12)Nc1cccc2ccccc12	none (no result: Cycloheximide cs, NS1 function inh, Shiga toxin inh)
Cc1ccc(C(=O)Nc2ccc(CN3CCS(=O)(=O)CC3)cc2)cc1C	Cycloheximide cs 36.2, Shiga toxin inh 73.4
CC1(C)CC(=O)C(N=Nc2ccc(Br)cc2)=C(O)C1	none
Cc1ccc(CNC(=O)CN2C(=O)CSc3ccc(S(=O)(=O)N4CCCC4)cc32)cc1	none (no result: Cycloheximide cs, NS1 function inh, AmpC inh no detg, Shiga toxin inh)
O=C(CSc1nnc(CNc2ccc(Cl)cc2)n1Cc1ccccc1)NCc1ccco1	Cycloheximide cs 14.4, AmpC inh detg inconclusive
O=c1c2c3c(sc2nc2n1CCCCC2)C(O)CCC3 (stereo unspecified)	Cycloheximide cs 55, Shiga toxin inh 70
CCOc1ccc(NC(=O)CC2C(=O)N(c3ccc(C)cc3)C(=O)N2Cc2ccc(OC)cc2)cc1 (stereo unspecified)	none (no result: Cycloheximide cs, NS1 function inh, AmpC inh no detg, Shiga toxin inh)
O=C(O)COc1ccc2occ(C(=O)c3ccccc3)c2c1	none
CCC(CC)C(=O)NCCc1cc2cc(C)c(C)cc2[nH]c1=O	AmpC inh detg inconclusive
COc1ccc(/C=C/C=N/NC(=O)COc2ccc(OC)cc2)cc1	Shiga toxin inh 43
CN(C)C(=O)c1ccc2c(c1)N(CC(=O)NCc1ccc(F)cc1)C(=O)C1CCCCN21 (stereo unspecified)	none (no result: Cycloheximide cs, NS1 function inh, AmpC inh no detg, Shiga toxin inh)
CCN(CC)C(=O)Cn1c(=O)n(CCCCCC(=O)NCc2ccccc2Cl)c(=O)c2sccc21	none (no result: Cycloheximide cs, NS1 function inh, AmpC inh no detg, Shiga toxin inh)
CCOC(=O)N1CCN(C(=O)c2ccc3nc(C)sc3c2)CC1	AmpC inh detg inconclusive
CC(=O)NCCNC(=O)CCNC(=O)c1ccc(Cl)cc1	none
CC(C)c1ccc(C(O)c2cnc(C(C)C)n2C)cc1 (stereo unspecified)	Cycloheximide cs 36, AmpC inh detg inconclusive, AmpC inh no detg inconclusive, Shiga toxin inh 47
Cc1ccc(OCc2ccc(C(=O)N3CCCC3)o2)cc1C	Cycloheximide cs 34, Shiga toxin inh 76
CC(=O)Nc1cccc(C(=O)N/N=C/c2c[nH]c3ccccc23)c1	Cycloheximide cs 13
O=C(NCCc1ccc([N+](=O)[O-])cc1)c1ccccc1	Cycloheximide cs 28.5, Shiga toxin inh 61.1
Cc1ccc(NC(=O)NCC(c2ccccc2)N(C)C)cc1 (stereo unspecified)	Cycloheximide cs 35, Shiga toxin inh 68
O=C(/C=C/NCc1cccnc1)c1ccc(-c2ccccc2)cc1	Cycloheximide cs 33, Shiga toxin inh 91
O=C(N/N=C/C1C(c2ccccc2)C1(Cl)Cl)c1cccc(Cl)c1 (stereo unspecified)	Cycloheximide cs 40, AmpC inh detg inconclusive, Shiga toxin inh 49
COc1ccc(CNS(=O)(=O)c2ccc3c(c2)CC(C)N3C(=O)C2CC2)cc1 (stereo unspecified)	none
Cc1ccc2nc(Cl)c(CNCc3ccccc3)cc2c1	none
COc1cc(NC(=O)C2C3C=CC(C3)C2C(=O)O)ccc1NC(=O)c1ccccc1 (stereo unspecified)	none
CCc1ccc(NC(=O)[C@@H](NC(=O)[C@@H]2Cc3ccccc3CN2)C(C)CC)cc1 (stereo partly specified)	Cycloheximide cs 16
CCOC(=O)N/N=C/c1cn(CCCOc2ccccc2)c2ccccc12	Cycloheximide cs 46, Shiga toxin inh 66
CC(=O)c1cnc(Nc2cccc(C)c2)s1	Cycloheximide cs 48, Shiga toxin inh 119 (no result: NS1 function inh)
O=C1c2ccccc2NC2(CCCCC2)N1c1ccc(O)cc1	Cycloheximide cs 14, AmpC inh detg inconclusive
COc1cccc(-c2cc(=O)[nH][nH]2)c1	Cycloheximide cs 22 (no result: NS1 function inh)
CCOC(=O)C1(CCc2ccccc2)CCN(C(=O)CCc2cnccn2)CC1	Cycloheximide cs 23.9, AmpC inh detg inconclusive, Shiga toxin inh 55.0
COc1ccc(Nc2nnc(SCC3CCCO3)s2)cc1 (stereo unspecified)	Cycloheximide cs 24
c1ccc(-c2noc(CSc3nnnn3C3CCCCC3)n2)cc1	Cycloheximide cs 28
Cc1ccc(C)c2c1c1ccccc1n2C	Cycloheximide cs 20
COC(=O)c1ccccc1CSc1nsc(C)c1C#N	none
O=c1c2oc3ccccc3c2n(Cc2cccc(Cl)c2)c(=O)n1Cc1ccco1	none (no result: Cycloheximide cs, NS1 function inh, AmpC inh no detg, Shiga toxin inh)
CC(C)c1cc(C(=O)N/N=C/c2ccoc2)cs1	Cycloheximide cs 42, Shiga toxin inh 74
COc1ccccc1NC(=O)c1cccc(NC(=O)c2ccco2)c1	AmpC inh detg inconclusive
O=C(NC(=S)NC1CCCC1)c1ccccc1	Cycloheximide cs 43, Shiga toxin inh 67
N/C(=N\OC(=O)COc1ccccc1)c1ccc(Cl)cc1	none
COCCn1c(SCC(=O)c2cc(C)n(C)c2C)nc2ccccc2c1=O	Cycloheximide cs 11
Cc1ccc(C)c(Cn2c(=O)n(Cc3ccccc3)c(=O)c3c2c2cc(C)ccc2n3C)c1	none (no result: Cycloheximide cs, NS1 function inh, AmpC inh no detg, Shiga toxin inh)
CC(C)(C)c1cc(NC(=O)Nc2ccc(Br)cc2Cl)no1	Cycloheximide cs 16, Shiga toxin inh 61
Cn1c(-c2cccc(Br)c2)cnc1NCc1ccccc1O	AmpC inh detg inconclusive
O=C(Nc1ccc2c(c1)CCC2)c1ccccc1F	Cycloheximide cs 62.8, Shiga toxin inh 96.8
COc1cccc(C(=O)Nc2cc(C)nn2-c2ccccc2)c1OC	none
NC(=O)c1cc(S(=O)(=O)N2CCN(c3ccc([N+](=O)[O-])cc3)CC2)cs1	none
Cc1ccc(C(=O)Oc2cc(-c3ccccc3)no2)cc1	none
C[N@@+]1(Cc2ccc(Cl)c(Cl)c2)CCC[C@@H]1c1ccc[n+](Cc2ccc(Cl)c(Cl)c2)c1	none (no result: Cycloheximide cs, AmpC inh detg, AmpC inh no detg, Shiga toxin inh)
CN1CCC(=NNC(=O)C(=O)NC(C)(C)C)CC1	none
